An excerpt weighted towards active compounds, which were near 5.9% of everything screened.
HepG2 viability = counter-screen for TGF-b inhibitors: cytotoxicity in HepG2 cells | Potency, µM (doses to about 46.1 µM), hits mostly cytotoxic | HepG2 CAGA-GFP viability, ATP luminescence, 18 h | hit rate 0.76% among 410,000
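HepG2 CAGA-GFP cells (1000/well, DMEM with 1% FBS) received compound, then TGF-beta at 500 pg/mL final, and were incubated 18 hours at 37 degrees C. Viability was read by CellTiter-Glo luminescence. Media-only wells were set as complete cell-killing and DMSO as no toxicity.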
TGFb inhibitor = TGF-b pathway inhibition; HepG2 CAGA-GFP TGF-b/SMAD3 reporter, GFP fluorescence, 18 h; TGF-beta stimulated, 500 pg/mL final; Potency, µM (highest dose often 46.1 µM), actives largely listed as inhibitors; hit rate 1.2% among 410,000; note: nearly all actives have a fitted effect of over 65% in size
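First, reporter cells (HEPG2 CAGA-GFP) rested 2 h at 37 degrees C. Next, compounds were pinned in and TGF-beta added to 500 pg/mL final. After 18 h, GFP was imaged per cell and summed per well.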
ATXN2 expr inh = reduces ATXN2 reporter expression in HEK-293 cells. HEK-293 ATXN2-luciferase reporter, luminescence, 24 h. Potency, µM (highest dose often 57 µM), hits mostly inhibitors. hit rate 0.72% among 360,000. AID 1745845; note: nearly all actives have a fitted effect of over 55% in size
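qHTS (up to 57 uM final) was run with 24 h compound exposure of reporter cells at 37 °C. Each well was multiplexed: SteadyGlo luminescence measured ATXN2-luciferase expression after a fluorogenic Gly-Phe-AFC viability readout (25 uM final).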
KB-3-1 tox = kills parental KB-3-1 adenocarcinoma cells; Potency, µM (highest dose often 46.1 µM), actives largely listed as cytotoxic; KB-3-1 viability, CellTiter-Glo ATP luminescence, 72 h; AID 1347075; hit rate 1.4% among 400,000; note: nearly all actives have a fitted effect of over 60% in size
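Screening of KB-3-1 cells (DMEM, 10% FBS, phenol-red free) ran from lowest to highest compound concentration; after 72 h at 37 °C viability was read luminescently and curves fitted.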
KB-V1 cytotox = kills drug-selected multidrug resistant KB-V1 cells | AID 1347076 | KB-V1 MDR cells viability, CellTiter-Glo, 72 h | Potency, µM (series often up to 46.1 µM), usual class: cytotoxic | hit rate 3.4% among 400,000; note: nearly all actives have a fitted effect of over 60% in size
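Cytotoxicity toward P-gp-expressing KB-V1 cells was determined as loss of CellTiter-Glo luminescence after 72 h at 37 degrees C. Compounds were tested in quantitative HTS format across a concentration range, with curves fitted to normalized data.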
ATXN viability = viability counter-screen for ATXN expression inhibitors; Potency, µM (series often up to 56.7 µM), hits mostly cytotoxic; hit rate 0.49% among 400,000; S2 cells (HEK-293 line with an ATXN2-luciferase reporter) viability, CellTiter-Fluor protease fluorescence, 24 h; AID 651635; note: nearly all actives have a fitted effect of over 40% in size
A number is an active result; n = inactive; u = inconclusive; x = not tested or not shown; ! = a repeat was not active. Calls come from the whole dose curve; as a rule, active = well fitted curve in the direction sought with a large enough effect; inconclusive = small, poorly fitted or top-dose-only effect, or another doubt; inactive = no such curve, though single readings can be large; an effect the other way counts as inactive or inconclusive.

SMILES	HepG2 viability	TGFb inhibitor	ATXN2 expr inh	KB-3-1 tox	KB-V1 cytotox	ATXN viability
COc1cccc(Cn2c3ccc(NC(=O)CCc4ccc(F)cc4)cc3c(=O)n2C)c1	n	u	n	4.1µM	u	u
O=C(N[C@@H]1c2ccccc2C2(CCN(Cc3c(O)ccc4ccccc34)CC2)[C@H]1O)c1ccccc1	x	x	x	x	x	n
Cc1cc(C)n(-c2nc(NCCN(C)C)c3c4c(sc3n2)CCCC4)n1	4.5µM	u	14µM	n	u	22µM
C=C1C(=O)C=C2CN(C(=O)c3ccccc3)[C@@](Cc3ccc(F)cc3)(C(=O)OC)[C@@H]12	3.16µM	1.78µM	3.16µM	5.17µM	4.61µM	4.47µM
Cc1c(NC(=O)c2cnn3c2NC(c2ccccc2)CC3C(F)(F)F)c(=O)n(-c2ccccc2)n1C (centres undefined)	n	n	n	n	n	n
CCOc1ccc(CNC(=O)CCS(=O)(=O)c2cc3c4c(c2)CCN4C(=O)CC3)cc1	n	n	n	n	n	n
CC(NCc1ccccc1Cl)C(=O)Nc1ccc(S(=O)(=O)N2CCCC2)cc1 (centres undefined)	n	n	n	n	u	n
CCN1C(=O)CC(CC(=O)N2CCC(c3nc4ccc(F)cc4[nH]3)CC2)(c2ccccc2C)C1=O (centres undefined)	x	x	x	x	x	n
O=C(O)[C@H](O)[C@@H](O)[C@H](O[C@@H]1O[C@H](CO)[C@H](O)[C@H](O)[C@H]1O)[C@H](O)CO	x	x	n	x	x	n
COc1ccc(O)c(/C=c2/sc3nc4cc(C)c(C)cc4n3c2=O)c1	n	u	n	u	18.4µM	n
CCOC(=O)c1ccc(N2C(=O)c3n[nH]c(-c4ccco4)c3C2c2cccc(O)c2)cc1 (centres undefined)	22.4µM	12.6µM	u	n	n	u
COc1ccc(CCNC(=O)CSc2cc(=O)n(C)c3ccccc23)cc1OC	n	n	n	n	n	n
C[C@H](NC(=O)OC(C)(C)C)C(=O)c1ccco1	n	n	x	n	n	x
Cc1ccn2c(Nc3ccc4c(c3)OCO4)c(-c3ccc(N(C)C)cc3)nc2c1	n	n	n	n	n	u
CC(=O)N1N=C(c2ccncc2)CC1c1ccccc1O (centres undefined)	n	u	n	u	n	n
COc1cc(OC)c(NC(=O)c2cc(CN3CCOCC3)on2)cc1Cl	n	n	n	n	n	n
O=C(Nc1cccc(C(=O)Nc2ccc(Cl)cn2)c1)c1ccccc1	n	n	n	n	n	n
CCc1nc(SCC(=O)N2CCN(c3ccccc3)CC2)c2oc3ccccc3c2n1	n	n	n	n	13µM	u
CCc1ccc(N=C2NC(=O)CC(C(=O)Nc3ccc(OC)cc3)S2)cc1 (centres undefined)	n	n	n	n	n	n
CCN(Cc1ccncc1)Cc1ccc2c(c1)CN(C(=O)c1ccc(OC)cc1)CCO2	x	x	x	x	x	n
COc1ccccc1CNC(=O)Cn1c(-c2cccs2)cc2cc(F)ccc21	n	n	n	n	n	n
Cc1ncc(CO)c2c1Oc1nc(-c3ccccc3)nc(SCC(=O)N3CCCCC3)c1C2	n	n	n	n	n	14µM
CCc1nc2ccc(C(=O)Nc3cccc(OC)c3)cn2c1N(CC)Cc1cccc(Br)c1	n	u	u	u	u	u
O=C(O)/C=C/C(=O)c1ccc2c(c1)CCc1ccccc1-2	11µM	u	5.6µM	13µM	u	7.1µM
CCN(Cc1ccccc1)C(=O)c1ccccc1C	n	n	n	n	u	n
SMILES	HepG2 viability	TGFb inhibitor	ATXN2 expr inh	KB-3-1 tox	KB-V1 cytotox	ATXN viability
COc1cccc(NC(=O)CN(C)C(=O)c2ccccc2-c2nc3ccccc3s2)c1	n	n	n	n	18µM	n
CCN(CC)c1ccc(N=Cc2ccccc2[N+](=O)[O-])cc1	8.91µM	u	u	n	n	u
O=C(Cn1cc(/C=C\[N+](=O)[O-])c2ccccc21)Nc1ccccc1	11.2µM	8.91µM	u	u	u	x
O=C(c1[nH]c(C(F)(F)F)nc1-c1ccccc1)N1CCC2(CC1)C(=O)NCN2c1ccccc1	n	n	n	n	n	n
CCOC(=O)C(=CNc1cc(C)nn1-c1ccccc1)C(=O)OCC	n	n	n	n	4.6µM	n
O=C1CCC(C(=O)N2CCCC(C(=O)c3ccc4c5c(cccc35)CC4)C2)=NN1 (centres undefined)	n	n	n	15µM	n	n
Cc1ccccc1-n1c(SCC(=O)N2CCC(C(=O)O)CC2)nnc1-c1ccncc1	n	n	n	n	n	n
Cc1nc(C(F)(F)F)c(C(=O)NC(=O)Nc2ccc(OC(F)(F)F)cc2)s1	n	u	n	n	16µM	n
CN(Cc1ccccc1)c1ccc(-c2nc(-c3ccccn3)no2)cc1[N+](=O)[O-]	n	n	n	u	u	u
COc1ccc(-c2sc(NC(C)=O)nc2-c2ccccc2)cc1	n	n	n	u	18µM	n
O=C1CN(C(=O)COC(=O)c2ccccc2O)c2ccccc2N1	n	n	n	n	n	n
O=S(=O)(NCc1ccncc1)c1ccc(S(=O)(=O)NCC2CCCO2)cc1 (centres undefined)	n	n	n	23µM	n	n
CCOc1ccc(NC(=O)CC(c2ccccc2)c2ccc(F)cc2)cc1 (centres undefined)	n	n	n	n	18.4µM	n
CCOc1cccc(-c2nnc3sc(-c4cc(OC)c(OC)c(OC)c4)nn23)c1	n	n	n	u	8.2µM	u
Cc1ccc(O)c(CN(C)Cc2cc(C)ccc2O)c1	n	u	n	u	20.6µM	n
COc1cccc(/C=N/NC(=O)CCCC(=O)Nc2ccc(Br)cc2)c1	n	n	n	n	15µM	n
CCOC(=O)C1=C(C)Nc2ncnn2C1c1cc(Br)ccc1F (centres undefined)	n	n	n	u	21µM	n
COc1ccc(OCC(=O)c2c(O)c3ccccc3oc2=O)cc1	n	n	n	u	21µM	n
O=[N+]([O-])c1ccc(O)c2ncccc12	n	5.62µM	10µM	u	u	12.6µM!
CC1CCCN(c2nc3c(c(=O)n(C)c(=O)n3C)n2CCSc2nc3ccccc3o2)C1 (centres undefined)	n	n	n	n	2.59µM	n

Screening results (PubChem)
